Compound activity: PubChem, National Center for Advancing Translational Sciences (NCATS)
uPA surface inh = cell surface uPA generation inhibition | 330,000 compounds, 0.31% hits | Potency, µM (titrated, usually from 38.3 µM), for inactives: top-dose activity change, negative = inhibition, usual class: inhibitors | cell surface uPA generation assay, qHTS | AID 540303; active = well fitted inhibition curve with a large enough effect; inconclusive = small, poorly fitted or top-dose-only effect; inactive = no such curve, though single readings can be large or run the other way; tested in mouse RAW 264.7 cells; note: % is set by controls: 0 for no effect and ±100 for the full control effect; nearly all actives have a fitted effect of over 55% in size
SMN2 splice enh = SMN2 splice variant enhancement. 210,000 compounds, 2.8% hits. Potency, µM (doses to about 46.1 µM), inactives show at the top dose activity change, positive = activation, most hits filed as activators. HEK293 SMN2-luciferase splicing reporter, luminescence, 30-36 h. AID 1458; note: % of control where 0% means no effect; nearly all actives have a fitted effect of over 55% in size
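qHTS luciferase splicing reporter: luminescence rises when SMN2 exon 7 is included in transfected HEK293 cells. Compound exposure lasted 30-36 h at 37C, with 4.5 mM final sodium butyrate as control, followed by a ONE-Glo read.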
ELG1 genotox = genotoxicity induction in ELG1-luciferase HEK293T cells; HEK293T ELG1-luciferase reporter, luminescence, 16 h; Potency, µM (titrated, usually from 46 µM), for inactives: at the highest dose activity change, positive = activation, actives largely listed as activators; 330,000 compounds, 1.3% hits; note: % of control where 0% means no effect; nearly all actives have a fitted effect of over 60% in size
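Cells (2,000/well) expressing the ELG1-luciferase fusion are dosed by pin tool and kept 16 hr at 37 °C, 5% CO2. Signal comes from ONE-Glo luciferase reagent after 30 min at room temperature.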
Rab9 promoter act = activators of Rab9 promoter; Huh7 Rab9 promoter-luciferase reporter, luminescence, 24 h; Potency, µM (series often up to 9.22 µM), inactives show at the highest dose activation, negative = inhibition, actives largely listed as activators; 320,000 compounds, 2.8% hits; note: % of control where 0% means no effect; nearly all actives have a fitted effect of over 60% in size
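Quantitative HTS format; Huh7 Rab9-luciferase reporter cells (1500/well) receive compound 2 h post-plating, incubate 24 h at 37 °C, then get luciferase reagent for 10 min before luminescence reading.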
NPC1 prom act = activates the NPC1 promoter; Potency, µM (highest dose often 9.22 µM), for inactives: at the highest dose activation, actives largely listed as activators; Huh7 NPC1 promoter luciferase reporter, 24 h; AID 485313; 320,000 compounds, 2.4% hits; note: % of control where 0% means no effect; nearly all actives have a fitted effect of over 60% in size
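Huh7 cells stably carrying NPC1 promoter–luciferase, plated in Opti-MEM with 10% FBS for 2 h, were exposed to compound in DMSO for 24 h at 37 °C; luciferase reagent was added for 10 min and luminescence read.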
FLuc counter = firefly luciferase modulation, counter-screen for miR-21 project; P08659; purified FLuc, Km substrates, luminescence inhibition; Potency, µM (top dose mostly 57.5 µM), inactives show top-dose activity change, negative = inhibition, actives largely listed as inhibitors; 360,000 compounds, 6.9% hits;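 note: plate controls were vehicle for no effect and reference inhibitor for full effect; nearly all actives have a fitted effect of over 55% in size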
Target sequence (P08659 whole entry, looked up): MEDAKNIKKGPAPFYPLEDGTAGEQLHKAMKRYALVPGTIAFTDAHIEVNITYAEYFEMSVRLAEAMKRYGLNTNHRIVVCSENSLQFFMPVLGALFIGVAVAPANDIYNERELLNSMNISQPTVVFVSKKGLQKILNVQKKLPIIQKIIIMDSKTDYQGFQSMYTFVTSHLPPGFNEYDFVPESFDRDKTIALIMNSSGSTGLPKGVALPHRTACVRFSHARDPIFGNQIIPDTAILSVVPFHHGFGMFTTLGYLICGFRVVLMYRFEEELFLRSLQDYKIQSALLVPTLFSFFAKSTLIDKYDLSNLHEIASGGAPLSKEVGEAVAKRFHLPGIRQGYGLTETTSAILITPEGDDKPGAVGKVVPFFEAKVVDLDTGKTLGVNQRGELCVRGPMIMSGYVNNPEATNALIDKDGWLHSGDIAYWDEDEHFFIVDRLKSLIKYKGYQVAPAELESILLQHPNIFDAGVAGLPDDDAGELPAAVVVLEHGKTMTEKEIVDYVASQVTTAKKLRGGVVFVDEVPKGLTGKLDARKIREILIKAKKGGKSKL
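Biochemical qHTS of compounds, final roughly 60 µM downward over six points, against 10 nM purified firefly luciferase using Km concentrations of substrates (10 uM D-luciferin, 10 uM ATP) in Tris acetate pH 7.5 buffer; luminescence output.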
An asterisk follows results filed as active; ? = inconclusive; / = not tested or not shown; [ ] = remark or other dose. Compounds with a hit are over-represented: about 7.3% of the library has one in this group of screens. Unless noted, calls come from the whole dose curve; as a rule, active = well fitted curve in the direction sought with a large enough effect; inconclusive = small, poorly fitted or top-dose-only effect, or another doubt; inactive = no such curve, though single readings can be large; an effect the other way counts as inactive or inconclusive. Potency is the fitted concentration of half-maximal effect.

SMILES	uPA surface inh	SMN2 splice enh	ELG1 genotox	Rab9 promoter act	NPC1 prom act	FLuc counter
COc1ccc2nc3oc(C(=O)N4CCN(c5cc(C)ccc5C)CC4)cc3cc2c1	/	7%	/	/	/	-17%
CC(=O)Nc1ccc(NC(=O)CCN2C(=O)c3ccccc3C2=O)cc1	0%	/	-7%	-9%	5%	-4%
COC(=O)c1sc(NC(=O)COc2ccc(C)cc2)nc1C	/	6%	6%	11%	-1%	17µM*
O=C(NNc1nc2cc3c(cc2s1)OCCO3)c1ccccc1	0%	20µM*	?	?	?	9.5µM*
CC(C)c1nnc(NC(=O)Cc2cccs2)s1	8%	-12%	4%	1%	-1%	2%
CC(C)ON([C@@H](C(=O)NO)C(C)C)S(=O)(=O)c1ccc(-c2ccccc2)cc1	/	/	/	-35%[46.1 µM]	-15%[46.1 µM]	/
O=C(N/N=C/c1ccc2cccc(OCc3ccccc3)c2n1)c1ccc(Cl)cc1	-9%	-4%	-10%	4%	6%	6.7µM*
O=C(N/N=C/c1ccc2c(c1)OCO2)c1ccccn1	?	3.5µM*	?	0.4µM*	0.32µM*	2.1µM*
O=C(c1ccc2c(c1)CCN2S(=O)(=O)c1ccc(Cl)cc1)N1CCN(c2ccccc2F)CC1	/	-19%	/	/	/	-7%
COC(=O)CC1[C@@]2(C)C[C@]34OC5(C)OC6(C7CC(=O)OC(c8ccoc8)[C@]7(C)CCC6(O5)[C@]13C)C(OC(C)=O)[C@]4(OC(C)=O)C2OC(C)=O (some centres undefined)	/	-13%	/	/	/	/
Cc1ccc(S(=O)(=O)N2CCN=C2c2ccccc2)cc1C	0%	3%	-2%	-7%	-2%	2%
COc1ccc(NC(=O)Cc2nnc(SCC(=O)Nc3nccs3)n2C)cc1	-4%	/	2%	4%	7%	15µM*
COc1ccc(/C=N/NC(=O)c2ccc(COc3cccc4cccnc34)cc2)cc1O	-4%	/	-6%	-7%	1%	13µM*
COc1cccc(C(=O)Oc2ccccc2/C=C\C(=O)c2cc3ccccc3o2)c1	8.9µM*	-103%	16%	?	2.8µM*	?
O=C(N/N=C/c1cc2c(cc1Br)OCO2)c1c[nH]c2ccccc12	-7%	11µM*	8%	2.5µM*	2.5µM*	9.5µM*
Cc1cc(C(=O)Cn2nnc3ccccc3c2=O)c(C)n1-c1c(C)n(C)n(-c2ccccc2)c1=O	11%	6%	0%	-7%	0%	1%
O=C(c1ccco1)N1N=C(c2cccs2)CC1c1cc([N+](=O)[O-])ccc1O (centres undefined)	-1%	/	10%	0%	11%	17µM*
CCc1ccc(OCC(=O)N2CCc3ccccc32)cc1	-7%	/	?	2.2µM*	3.5µM*	2.7µM*
Cc1ccn2cc(-c3cccc(S(=O)(=O)N4CCCCC4)c3)nc2c1	-6%	/	-5%	-1%	-6%	19µM*
Cc1ccc(NC(=O)c2ccoc2C)cc1C	4%	16µM*	?	2.8µM*	?	?
CN(C)c1ccc(CNC(=O)C2(C)C=CCN2C(=O)c2ccccc2)cc1 (centres undefined)	/	16µM*	/	/	/	/
COc1ccc(/C=N/NC(=O)c2ccc(-n3cnnn3)cc2)cc1	-4%	/	-1%	-4%	0%	11µM*
CCC(Oc1ccccc1)C(=O)Nc1ccc(OCc2cc(=O)n3ccc(C)cc3n2)cc1 (centres undefined)	/	/	/	/	/	-15%
CCOc1ccc(NC(=O)c2cccc3c2C(=O)N(Cc2cccnc2)C3)cc1	-1%	18%	?	5%	1%	8.5µM*
CCN(CC)S(=O)(=O)c1ccc(N2CCOCC2)c(NC(=O)c2ccc(F)cc2)c1	-3%	9%	-9%	-1%	-2%	0%
SMILES	uPA surface inh	SMN2 splice enh	ELG1 genotox	Rab9 promoter act	NPC1 prom act	FLuc counter
CC(=O)c1ccc(N2CCN(S(=O)(=O)c3ccc(-c4cc(C(F)(F)F)on4)s3)CC2)cc1	/	/	/	/	/	0%
COc1ccccc1Nc1nc2ccccc2n2cnnc12	-2%	/	-1%	0%	10%	?
COc1ccc(OC)c(-c2cc(C(=O)NC(C)c3ccccc3)no2)c1 (centres undefined)	/	-7%	/	/	/	-7%
CCOc1ccc(NC(=O)c2ccccc2OCC(=O)c2ccc(C)cc2)cc1	2%	14%	18%	5%	2%	5.4µM*
CCc1ccc(NC(=O)c2cc3ccccn3n2)cc1	/	/	/	/	/	1.9µM*
C=CCOc1c(CNc2cccc(C(=O)O)c2)cccc1OCC	/	1%	7%	3%	10%	-14%
